From the supplement of paper PMC6279402
Counter-ions that a name gives are not always drawn. ± gives the standard deviation of the averaged measurements.

Tested on: A549
Assay: relative viability (normalised to negative control = 1, bortezomib = 0) (fraction); higher = less cytotoxic
Settings: inflammatory serum-free RHB-A with cytokines + LPS, 5 d + 24 h CellTiter-Blue
[1] = compound 30 nM, GSK126 pretreatment: 5 uM GSK126
[2] = compound 30 nM, GSK126 pretreatment: none (vehicle)
[3] = compound 300 nM, GSK126 pretreatment: 5 uM GSK126
[4] = compound 300 nM, GSK126 pretreatment: none (vehicle)

SMILES | relative viability [1] | relative viability [2] | relative viability [3] | relative viability [4]
Cc1cc(Nc2cc(N3CCN(C)CC3)nc(/C=C/c3ccccc3)n2)n[nH]1 | 0.897 ± 0.13 | 0.929 ± 0.11 | 0.827 ± 0.17 | 0.769 ± 0.04
CC(=O)O[C@@]12CO[C@@H]1C[C@H](O)[C@@]1(C)C(=O)[C@H](O)C3=C(C)[C@@H](OC(=O)[C@H](O)[C@@H](NC(=O)OC(C)(C)C)c4ccccc4)C[C@@](O)([C@@H](OC(=O)c4ccccc4)[C@H]21)C3(C)C [Docetaxel] | 0.491 ± 0.058 | 0.349 ± 0.015 | 0.583 ± 0.053 | 0.429 ± 0.011
CCC[C@H](NC(=O)/C(C#N)=C/c1cccc(Br)n1)c1ccccc1 | 0.926 ± 0.078 | 0.929 ± 0.044 | 0.973 ± 0.14 | 1.04 ± 0.065
C[C@]12CC[C@@H]3c4ccc(O)cc4C[C@@H](CCCCCCCCC[S+]([O-])CCCC(F)(F)C(F)(F)F)[C@H]3[C@@H]1CC[C@@H]2O (stereo partly drawn) [Fulvestrant] | 0.901 ± 0.098 | 0.836 ± 0.039 | 0.85 ± 0.065 | 0.855 ± 0.024
NC(=O)NO [Hydroxyurea] | 0.998 ± 0.13 | 1.05 ± 0.1 | 1.09 ± 0.071 | 1.06 ± 0.05
COc1cc([C@@H]2c3cc4c(cc3[C@@H](O[C@@H]3O[C@@H]5CO[C@@H](C)O[C@H]5[C@H](O)[C@H]3O)[C@H]3COC(=O)[C@H]23)OCO4)cc(OC)c1O [Etoposide] | 0.938 ± 0.081 | 0.935 ± 0.037 | 0.985 ± 0.046 | 0.845 ± 0.047
CS(=O)(=O)OCCCCOS(C)(=O)=O [Busulfan] | 0.889 ± 0.017 | 0.865 ± 0.038 | 0.916 ± 0.067 | 0.893 ± 0.024
CC1(C)CNc2cc(NC(=O)c3cccnc3NCc3ccncc3)ccc21 [Motesanib Diphosphate] | 0.917 ± 0.035 | 0.864 ± 0.062 | 0.937 ± 0.14 | 0.918 ± 0.06
Cc1cc(Nc2cc(CN3CCOCC3)c3nc(C)c(Cc4ccc(Cl)cc4F)n3n2)n[nH]1 | 0.974 ± 0.13 | 0.988 ± 0.062 | 1.24 ± 0.078 | 1.23 ± 0.03
CO[C@@]12[C@H](COC(N)=O)C3=C(C(=O)C(C)=C(N)C3=O)N1C[C@@H]1N[C@@H]12 [Mitomycin; Mitomycin C] | 0.827 ± 0.16 | 0.845 ± 0.092 | 0.58 ± 0.1 | 0.47 ± 0.05
Nc1cccc2c1CN(C1CCC(=O)NC1=O)C2=O (stereo not drawn) [Lenalidomide] | 0.854 ± 0.11 | 0.789 ± 0.061 | 0.882 ± 0.059 | 0.82 ± 0.035
COc1cc2/c(=N/c3ccc(Br)cc3F)nc[nH]c2cc1OCC1CCN(C)CC1 [Vandetanib] | 0.923 ± 0.1 | 0.924 ± 0.083 | 0.742 ± 0.12 | 0.705 ± 0.044
COc1cccc2c1C(=O)c1c(O)c3c(c(O)c1C2=O)C[C@@](O)(C(C)=O)C[C@@H]3O[C@H]1C[C@H](N)[C@H](O)[C@H](C)O1 [Daunorubicin hydrochloride; Daunorubicin HCl] | 0.839 ± 0.095 | 0.765 ± 0.056 | 0.133 ± 0.019 | 0.143 ± 0.021
COc1cc([C@@H]2c3cc4c(cc3[C@@H](O[C@@H]3O[C@@H]5CO[C@@H](c6cccs6)O[C@H]5[C@H](O)[C@H]3O)[C@H]3COC(=O)[C@H]23)OCO4)cc(OC)c1O [Teniposide] | 0.861 ± 0.062 | 0.777 ± 0.076 | 0.685 ± 0.037 | 0.544 ± 0.072
CNC(=O)Nc1ccc(-c2nc(N3CC4CCC(C3)O4)c3cnn(C4CCC5(CC4)OCCO5)c3n2)cc1 | 0.424 ± 0.074 | 0.432 ± 0.012 | 0.226 ± 0.011 | 0.237 ± 0.035
CC(C)c1cnn2c(NCc3ccccc3)cc(NCCCCCCN)nc12 [BS-181 hydrochloride] | 0.804 ± 0.083 | 0.821 ± 0.11 | 0.853 ± 0.063 | 0.895 ± 0.049
CCCNC(=O)Nc1ccc(Oc2ncnc3cc(OC)c(OC)cc23)cc1Cl | 0.713 ± 0.055 | 0.752 ± 0.01 | 0.775 ± 0.19 | 0.895 ± 0.087
Cc1cc(Nc2cc(N3CCN(C)CC3)nc(Sc3ccc(NC(=O)C4CC4)cc3)n2)n[nH]1 | 0.766 ± 0.087 | 0.717 ± 0.062 | 0.584 ± 0.067 | 0.459 ± 0.052
CC(=O)c1c(C)c2cnc(Nc3ccc(N4CCNCC4)cn3)nc2n(C2CCCC2)c1=O | 0.89 ± 0.074 | 0.913 ± 0.063 | 0.903 ± 0.087 | 0.931 ± 0.064
Cc1[nH]c(/C=C2\C(=O)Nc3ccc(S(=O)(=O)N(C)c4cccc(Cl)c4)cc32)c(C)c1C(=O)N1CCN(C)CC1 | 0.89 ± 0.053 | 0.887 ± 0.099 | 1.03 ± 0.01 | 1.03 ± 0.01
Cc1c(CN2CCN(C(=O)[C@H](C)O)CC2)sc2c(N3CCOCC3)nc(-c3cnc(N)nc3)nc12 | 0.678 ± 0.048 | 0.754 ± 0.063 | 0.15 ± 0.033 | 0.172 ± 0.013
Cn1c(=O)c(F)c(Nc2ccc(I)cc2F)c2c(=O)n(C[C@@H](O)CO)cnc21 | 0.156 ± 0.017 | 0.1847 ± 0.0015 | 0.0544 ± 0.0097 | 0.0397 ± 0.0058
N#CCNC(=O)c1ccc(-c2ccnc(Nc3ccc(N4CCOCC4)cc3)n2)cc1 | 0.933 ± 0.027 | 0.961 ± 0.042 | 1.22 ± 0.083 | 1.4 ± 0.038
Cc1ncc(-c2ccnc(Nc3ccc(S(C)(=O)=O)cc3)n2)n1C(C)C | 0.867 ± 0.072 | 0.854 ± 0.011 | 0.675 ± 0.062 | 0.69 ± 0.03
CC(C)(C)c1cc(NC(=O)Nc2ccc(-c3cn4c(n3)sc3cc(OCCN5CCOCC5)ccc34)cc2)no1 | 0.952 ± 0.016 | 0.898 ± 0.068 | 1.05 ± 0.087 | 1 ± 0.031
O=C(Cc1ccc(-c2ccc(OCCN3CCOCC3)cc2)cn1)NCc1ccccc1 | 0.319 ± 0.065 | 0.211 ± 0.026 | 0.388 ± 0.049 | 0.248 ± 0.05
CC[C@@H]1C(=O)N(C)c2cnc(Nc3ccc(C(=O)NC4CCC(N5CCN(CC6CC6)CC5)CC4)cc3OC)nc2N1C(C)C (stereo partly drawn) [BI6727 (Volasertib)] | 0.404 ± 0.1 | 0.38 ± 0.095 | 0.227 ± 0.042 | 0.249 ± 0.097
